# The campaign covered roughly 330,000 compounds. About 1,900 (0.58%) were called active. About 4% were inconclusive and are not listed. These entries were drawn from the full list. Potency and affinity values are given separately. A number with no mark means an inactive call. Cut-off read from the data, not from the text of the source: inconclusive = inhibition above about 70% without an active follow-up result; inactive = below that.
# Assay: M. tuberculosis growth inhibition, HTS (AID 449762);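 note: bacterial growth assessed after seven days of incubation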
# Conditions: M. tuberculosis H37Rv growth inhibition, 7H9 media; at 25 µM; stronger effect = higher value
row,Compound,inhibition
1,C#CCOCCOCCOCCNc1nc(N2CCN(C(=O)[C@H](CCC(=O)O)n3cc([C@@H](N)[C@H](C)CC)nn3)CC2)nc(N2CCN(C(=O)[C@H](CCC(=O)O)n3cc([C@@H](N)CCSC)nn3)CC2)n1,3.47%
2,O=C1C=C(c2ccc3c(c2)oc2ccccc23)C[C@@H](c2ccc3c(c2)OCO3)C1,36.8%
3,FC(F)(F)c1ccc(C2[C@H]3CN(CC4CCCCC4)[C@H](c4ccccc4)C34CC2(c2cccnc2)C4)cc1 (stereo partly drawn),58%
4,c1ccc(C2[C@H]3CN(CC4CCCCC4)[C@H](c4ccccc4)C34CC2(c2ccccc2)C4)cc1 (stereo partly drawn),2.3%
5,CC(C)(C#CCCCCC#CC(C)(C)[N+](C)(C)C)[N+](C)(C)C,-2.46%
6,Cc1ccc(/C=C/C(=O)c2ccc(C)cc2)cc1,-12.1%
7,Cc1ccc(C(=O)/C=C/C(=O)O)cc1,-2.7%
8,Cc1cc(Nc2ccc(C(=O)O)cc2)n2nc(C)nc2n1,-2.73%
9,O=C(COc1ccccc1)Nc1nnc(-c2ccccc2Cl)o1,28.7%
10,O=C(Nc1ccccc1)c1nc2ccccc2s1,23.7%
11,OC1CCCN(Cc2nc(Cc3ccccc3Cl)no2)C1 (stereo not drawn),-6.97%
12,O=C(O)c1ccccc1Nc1cccc(OCc2ccc3ccccc3n2)c1,-1.2%
13,CCCCC[C@@H](O)c1cc2ccccc2c(=O)o1,-0.25%
14,CCc1ccc2c(c1)C(c1ccc(N3CCOCC3)cc1)=NNC(c1ccncc1)=N2,44.4%
15,CCOC(=O)C1CCCN(C(=O)CCCn2c(=O)c3cccn3c3cccnc32)C1 (stereo not drawn),1.46%
16,Cc1ccc(N2CC(C(=O)N3CCC(C(=O)Nc4ccc(Br)cc4)CC3)CC2=O)cc1 (stereo not drawn),32.6%
17,CCc1ccc(N=c2c([N+](=O)[O-])nn(-c3ccccc3)n2O)cc1,64.6%
18,COc1ccccc1N=c1c2c([N+](=O)[O-])cc([N+](=O)[O-])cc2n(O)n1-c1ccccc1OC,-0.38%
19,COc1ccc(C(=O)N(CC2CCCO2)C(C(=O)NC2CCCC2)c2ccc(C)cc2)cc1OC (stereo not drawn),-13.5%
20,COc1ccc(C(=O)CN2CC(C)SC2=Nc2ccc(Cl)cc2)cc1 (stereo not drawn),13.6%

row,Compound,inhibition
1,CN(C)/C=C1/OC(=O)C(C#N)=C1c1ccc(Cl)cc1,-3.95%
2,O=C1O/C(=C/c2ccccc2)c2ccccc21,4.48%
3,O=C1CC(c2ccc(Cl)cc2)CC(=O)C1CS(=O)(=O)c1ccccc1 (stereo not drawn),5.94%
4,CCC(=O)N1N=C(c2ccc(NS(=O)(=O)c3ccccc3)cc2)CC1c1ccco1 (stereo not drawn),1.78%
5,CCn1c(=O)c2c(nc3n2CCCN3CCc2ccccc2)n(C)c1=O,6.27%
6,Cc1nc(N)nc(Cl)c1Cc1ccc(Cl)cc1,0.95%
7,COc1ccc(Cc2c(C)nc(N)nc2Cl)cc1,8.87%
8,COc1cc(OC)cc(C(=O)NCC(=O)OCC(=O)N2CCc3ccccc32)c1,5.39%
9,Cc1cc2c(nn1)CCc1c-2no[n+]1[O-],-1.95%
10,O=C(CN1CCN(c2ncccn2)CC1)NCc1ccc2c(c1)OCO2,-8.33%
11,O=C(CN1CCN(c2nc(-c3ccccc3)cs2)CC1)Nc1ccc2c(c1)OCO2,-7.77%
12,O=C1C2CC=C(Cl)CC2C(=O)N1CC1Cc2ccccc2CO1 (stereo not drawn),-2.11%
13,N#Cc1cccc(NC(=O)CCc2ccc(S(=O)(=O)N3CCOCC3)cc2)c1,2.35%
14,CCOc1ccc(CCNC(=O)C2CCN(c3nnc(-n4cccc4)s3)CC2)cc1,-2%
15,CCOc1ccc2nc(N3CCCC(C(=O)NCCCN4C(C)CCCC4C)C3)sc2c1 (stereo not drawn),6.54%
16,OCC[C@H]1C[C@@H](O)[C@H](O)[C@@]2(Cc3ccccc3CO2)O1,-8.04%
17,O=C(CSc1nnc(Nc2ccccc2F)s1)NC(=O)CN1CCCC1=O,-10.7%
18,Cc1nn(Cc2cccc(C(=O)Nn3cc([N+](=O)[O-])cn3)c2)c(C)c1[N+](=O)[O-],10.2%
19,COc1ccc(OCc2cccc(C(=O)NN)c2)cc1,5.13%
20,CC1CCN(C(=O)Cn2nnc(-c3ccccc3)n2)CC1,5.98%

row,Compound,inhibition
1,CC(C)(C)c1ccc(/C=C2/SC(N3CCCC3)=NC2=O)cc1,24.7%
2,Cc1ccsc1/C=C1/SC(N2CC(C)OC(C)C2)=NC1=O (stereo not drawn),68.3%
3,Cc1ccsc1/C=C1\SC(N2CC(C)OC(C)C2)=NC1=O (stereo not drawn),67.9%
4,O=C1N=C(N2CCCC2)S/C1=C\c1ccccc1,0.89%
5,COC(=O)C(CCCN1C(=O)c2ccccc2C1=O)(NC(C)=O)c1nnn(C)n1 (stereo not drawn),-2.74%
6,COC(=O)c1cccc(-c2noc(-c3ccccc3F)n2)c1,-2.87%
7,Cc1cccc(NC(=O)c2sccc2-n2cccc2)c1C,6.88%
8,Cc1ccc(NC(=O)c2sccc2-n2cccc2)c(Cl)c1,4.85%
9,Cc1ccc2cc(CN(c3ccccc3C)S(=O)(=O)c3ccccc3)c(=O)[nH]c2c1,11.1%
10,CNC(=O)c1ccsc1NC(=O)c1ccccc1,-14.7%
11,Nc1sccc1C(=O)c1ccccc1,-3.41%
12,Cc1cc(OCC(O)CNC(C)(C)C)ccc1Cl (stereo not drawn),-5.73%
13,COc1ccc(CCNCC(O)COc2ccc(Cl)cc2)cc1OC (stereo not drawn),-0.15%
14,Cc1cc(C)c(OCC(=O)OCC(=O)NC2CCCCCCC2)c(C)c1,-6.93%
15,CCN(CC)S(=O)(=O)c1ccc(C(=O)NNC2=NS(=O)(=O)c3ccccc32)cc1,-5.34%
16,COc1ccccc1N1CCN(Cc2nc3ccsc3c(=O)[nH]2)CC1,-2.58%
17,O=c1[nH]c(CN2CCN(c3ccccc3Cl)CC2)nc2ccsc12,6.57%
18,COC(=O)C1=C(c2c(C)noc2C)C[C@@H]2CC[C@H]1N2C(=O)N1CCC(C)CC1,-12.5%
